# Reference: PubChem BioAssay (NCI)
# This is part of a sample that, as a whole, favours compounds with a hit. Of some 83,000 tested, about 20% had one in any assay.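 Values shown are percent growth following 48 h exposure of cells in 96-well plates to a single concentration of compound; below 10 was considered active.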 A number with no mark means an inactive call. Activity calls are given as the source filed them.
# Assays:
# Test in all cases: NCI-60 one-dose screen, 48 h (100 = growth as untreated, 0 = no growth, -100 = all killed)
# Conditions in all cases: 10 µM unless noted
# HCT-15 colon = tested on: HCT-15 colon
# HT29 colon = tested on: HT29 colon
# SNB-75 CNS = tested on: SNB-75 CNS
# SNB-19 CNS = tested on: SNB-19 CNS
# U251 CNS = tested on: U251 CNS
# PC-3 prostate = tested on: PC-3 prostate
# UACC-62 melanoma = tested on: UACC-62 melanoma
# LOX IMVI melanoma = tested on: LOX IMVI melanoma
# SK-MEL-28 melanoma = tested on: SK-MEL-28 melanoma
# SK-MEL-2 melanoma = tested on: SK-MEL-2 melanoma
# SN12C renal = tested on: SN12C renal
# UO-31 renal = tested on: UO-31 renal
# ACHN renal = tested on: ACHN renal
# A498 renal = tested on: A498 renal
# CCRF-CEM leukemia = tested on: CCRF-CEM leukemia
# MOLT-4 leukemia = tested on: MOLT-4 leukemia
# EKVX NSCLC = tested on: EKVX NSCLC
# TK-10 renal = tested on: TK-10 renal
# CAKI-1 renal = tested on: CAKI-1 renal
# SK-MEL-5 melanoma = tested on: SK-MEL-5 melanoma
SMILES,growth (HCT-15 colon),growth (HT29 colon),growth (SNB-75 CNS),growth (SNB-19 CNS),growth (U251 CNS),growth (PC-3 prostate),growth (UACC-62 melanoma),growth (LOX IMVI melanoma),growth (SK-MEL-28 melanoma),growth (SK-MEL-2 melanoma),growth (SN12C renal),growth (UO-31 renal),growth (ACHN renal),growth (A498 renal),growth (CCRF-CEM leukemia),growth (MOLT-4 leukemia),growth (EKVX NSCLC),growth (TK-10 renal),growth (CAKI-1 renal),growth (SK-MEL-5 melanoma)
NC(=O)c1cc(Cl)ccc1NC(=O)COc1ccccc1,33.3%,17.6%,36.5%,64.7%,39.7%,47.3%,56.7%,59.4%,69.3%,49.7%,64.3%,58.3%,58.4%,83.5%,23.2%,34.7%,–,–,–,–
O=C1C(N2CCOCC2)=Cc2cccc3cccc1c23,92.6%,92.4%,86.9%,92.4%,92.8%,95.4%,91.2%,101%,97.5%,110%,106%,88.9%,96.3%,84.3%,102%,18.2%,60.9%,98%,108%,–
Clc1ccc(Nc2ccnc(N3CCN(c4ccnc5cc(Cl)ccc45)CC3)n2)cc1,20.4%,32.2%,27.7%,58.2%,51.9%,37.7%,31.3%,–,63.8%,73.7%,51.4%,-8.75% (active),41.9%,-1.58% (active),38.4%,31.9%,–,60.9%,34.8%,–
Cc1nc2cc(Nc3nc(Nc4ccc(F)cc4)nc(-c4ccc(Cl)cc4)n3)ccc2n1Cc1ccccc1,64.4%,55.8%,65.2%,83.4%,69.7%,–,–,76.6%,92.6%,83.6%,77.1%,44.5%,71.6%,70.3%,3.88% (active),0.841% (active),–,112%,90.4%,83.4%
COc1ccc(/C=C2\CN(Cc3cn(CCCNc4ccnc5cc(Cl)ccc45)nn3)C/C(=C\c3ccc(OC)cc3)C2=O)cc1,67.6%,14.6%,70.1%,72.9%,41.3%,–,–,35.5%,80.5%,90.4%,67%,54.7%,79.6%,52.9%,1.02% (active),32.2%,–,94.9%,92.6%,52.7%
CCCCC(=O)N/N=C/c1cc(I)cc(I)c1O,15.6%,56.2%,62.8%,62.9%,–,47%,38.8%,38.9%,58.8%,64.3%,56.3%,34.9%,23.6%,70.4%,14.9%,–,–,49.3%,21.6%,78.9%
O=C1c2ccccc2C(=O)c2c(Nc3ccc(CCO)cc3)ccc(O)c21,61.7%,57.4%,64.3%,84.8%,74.2%,–,74.9%,51.6%,44.8%,103%,85.5%,47.4%,64.4%,51.5%,39.8%,35.9%,45%,100%,-4.04% (active),86.7%
O=C1/C(=C/c2ccc(Cl)cc2)CN(Cc2cn(CCCNc3ccnc4cc(Cl)ccc34)nn2)C/C1=C\c1ccc(Cl)cc1,-74.2% (active),-69.6% (active),-4.46% (active),-79.6% (active),-91.9% (active),–,–,-86.2% (active),-82.6% (active),-35.2% (active),-80.2% (active),-98% (active),-99.3% (active),-61.3% (active),-31.2% (active),-16.7% (active),–,-56.6% (active),-20.4% (active),-86.2% (active)
Cc1ccc(S(=O)(=O)N(c2ccc(Cl)cc2)c2ccc(Br)cc2C(=O)O)cc1,100%,107%,97.2%,99.9%,95.8%,96.7%,105%,–,119%,–,99.4%,91.4%,105%,111%,102%,98.5%,–,–,102%,–
Cn1c2c(cc(S(=O)(=O)c3ccccc3)c1=O)CCc1c-2cnn1-c1cccc(Cl)c1,96.7%,91.3%,76.4%,97%,–,83.1%,84.6%,93.4%,94.7%,107%,90.3%,-84.5% (active),-87.9% (active),71.4%,90.9%,86.2%,–,86.5%,-58% (active),83.3%
COc1ccc(/C=C2\CN(Cc3cn(CCCNc4ccnc5cc(Cl)ccc45)nn3)C/C(=C\c3ccc(OC)c(OC)c3)C2=O)cc1OC,9.96% (active),-40.1% (active),42.6%,33%,0.724% (active),–,–,-68.9% (active),40.1%,27.7%,-38% (active),33.2%,-38% (active),23.5%,-15.2% (active),-13% (active),–,14.3%,31%,5.86% (active)
CCOC(=O)c1cc2c(n(C)c1=O)-c1cnn(-c3ccc(OC)cc3)c1CC2,89%,95.6%,90.5%,96.6%,–,98.5%,91.1%,93.9%,96.6%,105%,99.8%,77.5%,81.4%,87%,89.5%,–,–,130%,89.8%,98%
O=C(Nc1ccccc1O)c1ccc(NS(=O)(=O)c2cccc3cccnc23)cc1,63.9%,39.9%,48.5%,67.9%,46.5%,59%,23.1%,–,37.6%,23.6%,61.2%,20.8%,52.1%,45.5%,33.1%,28.5%,–,–,44.7%,–
CCCN(CCC)c1ccc(/C=C/c2ccc3cc(OCC)ccc3n2)cc1,78.6%,66.7%,98.6%,90%,74.9%,–,86.6%,97.6%,64.8%,88.2%,90.7%,71.8%,92.4%,64.6%,63.4%,53%,86.3%,116%,85.1%,78.3%
COc1ccc(-c2nc(Nc3ccc(F)cc3)nc(Nc3ccc4c(c3)nc(C)n4Cc3ccccc3)n2)cc1,33.4%,8.87% (active),68%,60.7%,39.2%,–,–,38.9%,56.6%,48.2%,48.4%,29.3%,37.1%,72.7%,-6.22% (active),-9.61% (active),–,74.9%,83.2%,47.1%
Cc1cc(Cl)c2c(Cl)ccc(Cl)c2n1,95.4%,102%,95.5%,107%,–,96.3%,105%,103%,113%,81.4%,113%,89.8%,105%,104%,98.7%,–,–,112%,95%,102%
